# In PubChem BioAssay (Tox21):
# Several values for one entry are separate records, joined by “and”; a condition that tells them apart may be missing. Equal values may be shown once. Unmarked numbers belong to inactive results. Results filed as inconclusive are left out. Where a call stands in place of a potency, no number is given. Activity calls are given as the source filed them. Unless noted, the call rests on the fitted dose curve; in most records, active means well fitted curve in the direction sought with a large enough effect in the repeat runs; inconclusive means weak or mixed curves; inactive means no such curve, though single readings can be large; an effect the other way counts as inactive or inconclusive.
# How the values were obtained:
# [1] = qHTS assay to identify small molecule agonists of H2AX (AID 1224845; active means well fitted activation curve with a large enough effect in the signal ratio in the repeat runs, not every such curve was filed as active; the % refers to the signal ratio; further: potency means the concentration at half of the fitted maximal effect)
# Method in brief: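 Wild-type CHO-K1 cells, plated overnight, exposed 3hr at 37C to 15 concentrations (0.76% DMSO final). Lysed, then HTRF anti-pH2AX (S139) cryptate and anti-H2AX-d2 antibodies, 24 hr room temperature; 665/620 nm emission read.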
# [2] = qHTS assay to identify small molecule agonists of H2AX - cell viability counter screen (AID 1224847; calls by dose curve; further: nearly all actives have a fitted effect of over 30% in size; further: potency means the concentration at half of the fitted maximal effect; on activity change, negative = cytotoxicity: top concentration of the series differs between compounds)
# Method in brief: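 Compounds tested at 15 concentrations were incubated 3 hr at 37C with wild-type CHO-K1 cells; cellular ATP-based luminescence (CellTiter-Glo) indicated viability.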
# [3] = qHTS RealTime-Glo MT Cell Viability Assay in HepG2 cells - 24 hour (AID 1224867); further: nearly all actives have a fitted effect of over 50% in size; further: potency means the concentration at half of the fitted maximal effect
# Method in brief: (§1)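 HepG2 cells (600/well) were dispensed with RealTime-Glo reagents, incubated 5 h at 37 °C, then treated with compounds in DMSO for up to 40 h. Nonlytic NanoLuc luminescence reflecting viable cells was read at each stated time point.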
# [4] = A CellTox Green Cytotoxicity Assay to monitor cytotoxicity in HEK293 cells - 0 hour (AID 1224869); further: nearly all actives have a fitted effect of over 50% in size
# Method in brief: (§2)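 HEK293 cells, 600/well, were preincubated 5 hours and then exposed to compounds at 37 C for up to 40 hours. A cell-impermeant cyanine dye staining dead-cell DNA was read by fluorescence at 0, 8, 16, 24, 32 and 40 h time points.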
# [5] = qHTS RealTime-Glo MT Cell Viability Assay in HepG2 cells - 40 hour (AID 1224870); further: nearly all actives have a fitted effect of over 50% in size; further: potency means the concentration at half of the fitted maximal effect
# Method in brief: (§3)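 HepG2 cells (600/well) mixed with RealTime-Glo MT reagent, settled 5 h at 37 C/5% CO2 before compound addition. Nonlytic NanoLuc luminescence from viable-cell prosubstrate reduction read repeatedly during 40 h treatment at 37 C.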
# [6] = qHTS RealTime-Glo MT Cell Viability Assay in HepG2 cells - 8 hour (AID 1224873); further: nearly all actives have a fitted effect of over 55% in size; further: potency means the concentration at half of the fitted maximal effect
# Method in brief: as §3
# [7] = A CellTox Green Cytotoxicity Assay to monitor cytotoxicity in HEK293 cells - 24 hour (AID 1224875); further: nearly all actives have a fitted effect of over 45% in size; further: potency means the concentration at half of the fitted maximal effect
# Method in brief: as §2
# [8] = A CellTox Green Cytotoxicity Assay to monitor cytotoxicity in HepG2 cells - 16 hour (AID 1224876); further: nearly all actives have a fitted effect of over 45% in size; further: potency means the concentration at half of the fitted maximal effect
# Method in brief: (§4)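 HepG2 cells, 600/well, preincubated 5 h with CellTox Green dye, then exposed to Tox21 compounds in DMSO at 37 C for up to 40 h. Dead-cell DNA fluorescence read at the indicated time point.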
# [9] = qHTS RealTime-Glo MT Cell Viability Assay in HepG2 cells - 32 hour (AID 1224877); further: nearly all actives have a fitted effect of over 55% in size; further: potency means the concentration at half of the fitted maximal effect
# Method in brief: as §1
# [10] = A CellTox Green Cytotoxicity Assay to monitor cytotoxicity in HepG2 cells - 24 hour (AID 1224878); further: nearly all actives have a fitted effect of over 45% in size; further: potency means the concentration at half of the fitted maximal effect
# Method in brief: as §4
# [11] = A CellTox Green Cytotoxicity Assay to monitor cytotoxicity in HepG2 cells - 40 hour (AID 1224879); further: nearly all actives have a fitted effect of over 40% in size; further: potency means the concentration at half of the fitted maximal effect
# Method in brief: as §4
# [12] = A CellTox Green Cytotoxicity Assay to monitor cytotoxicity in HEK293 cells - 32 hour (AID 1224881); further: nearly all actives have a fitted effect of over 40% in size; further: potency means the concentration at half of the fitted maximal effect
# Method in brief: as §2
# [13] = qHTS assay to identify small molecule antagonists of the estrogen related receptor (ERR) signaling pathway from Tox21 library (AID 1224848); further: nearly all actives have a fitted effect of over 50% in size; further: potency means the concentration at half of the fitted maximal effect
# Method in brief: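 Luminescent reporter read-out (ONE-Glo) from NTP's ERR cell line after 18 h treatment at 37 C with DMSO-dissolved Tox21 compounds; cells pre-plated 6 h beforehand at 2,000 per well.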
# [14] = qHTS assay to identify small molecule agonists of the estrogen related receptor (ERR) signaling pathway from Tox21 library (AID 1224849; calls by dose curve; further: nearly all actives have a fitted effect of over 15% in size); details: ERR reporter cell line, ONE-Glo luciferase, 18 h; at 92.4 µM (top of the series) unless noted
# Method in brief: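 ERR reporter cells (NTP line) pre-incubated 6 hours at 37 C, then exposed to compounds for 18 hours at 37 C. ONE-Glo luciferase luminescence was read after 30 minutes at room temperature.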
# [15] = qHTS RealTime-Glo MT Cell Viability Assay in HEK293 cells - 40 hour (AID 1224874); details: RealTime-Glo luminescence; max response: hits give low values; further: nearly all actives have a fitted effect of over 50% in size; further: potency means the concentration at half of the fitted maximal effect
# Method in brief: (§5)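 600 cells/well were plated with the nonlytic NanoLuc/prosubstrate reagent, pre-incubated 5 h, then given 23 nL of compound in DMSO. Incubation at 37 C for 40 h, with luminescence from viable-cell-reduced substrate read repeatedly from 0 h.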
# [16] = qHTS RealTime-Glo MT Cell Viability Assay in HEK293 cells - 0 hour (AID 1224880); further: top concentration of the series differs between compounds; nearly all actives have a fitted effect of over 45% in size
# Method in brief: as §5
# [17] = qHTS RealTime-Glo MT Cell Viability Assay in HEK293 cells - 32 hour (AID 1224868); further: nearly all actives have a fitted effect of over 50% in size; further: potency means the concentration at half of the fitted maximal effect
# Method in brief: (§6)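 HEK293 cells seeded with NanoLuc/prosubstrate reagent, rested 5 h at 37 C, then dosed and kept at 37 C up to 40 h. Nonlytic real-time luminescence from viable cells read at 0, 8, 16, 24, 32 and 40 h.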
# [18] = A CellTox Green Cytotoxicity Assay to monitor cytotoxicity in HEK293 cells - 40 hour (AID 1224871); further: nearly all actives have a fitted effect of over 45% in size; further: potency means the concentration at half of the fitted maximal effect
# Method in brief: as §2
# [19] = qHTS RealTime-Glo MT Cell Viability Assay in HEK293 cells - 16 hour (AID 1224872); further: nearly all actives have a fitted effect of over 50% in size; further: potency means the concentration at half of the fitted maximal effect; on activity change, negative = cytotoxicity: top concentration of the series differs between compounds
# Method in brief: as §6
structure (smiles),measurement,setting,value
N#C/C=C/C#N,Potency,[1],inactive
same,Potency,[2],inactive
same,Potency,[3],inactive
same,Potency,[4],inactive
same,Potency,[5],inactive
same,Potency,[6],inactive
same,Potency,[7],inactive
same,Potency,[8],inactive
same,Potency,[9],inactive
same,Potency,[10],inactive
same,Potency,[11],inactive
same,Potency,[12],inactive
CC[C@H](C)[C@H]1O[C@]2(C=C[C@@H]1C)C[C@@H]1C[C@@H](C/C=C(\C)[C@@H](O[C@H]3C[C@H](OC)[C@@H](O[C@H]4C[C@H](OC)[C@@H](O)[C@H](C)O4)[C@H](C)O3)[C@@H](C)/C=C/C=C3\CO[C@@H]4[C@H](O)C(C)=C[C@@H](C(=O)O1)[C@]34O)O2,Potency,[1],inactive
same,Potency,[13],7.2 µM (active)
same,"activity change, positive = activation",[14],-67% [at 42.5 µM]
same,Potency,[15],10.3 µM (active)
same,Potency,[7],inactive
same,Potency,[16],inactive
same,Potency,[12],inactive
N#CCCC(Br)(C#N)CBr (centres undefined),Potency,[1],35.7 µM (active)
same,Potency,[2],127 µM (active)
same,"activity change, positive = activation",[14],-45.2%
same,Potency,[3],38.9 µM (active)
same,Potency,[17],21.9 µM (active)
same,Potency,[5],38.9 µM (active)
same,Potency,[18],49 µM (active)
same,Potency,[19],38.9 µM (active)
same,Potency,[6],49 µM (active)
same,Potency,[7],54.9 µM (active)
same,Potency,[8],43.6 µM (active)
same,Potency,[9],34.7 µM (active)
same,Potency,[10],38.9 µM (active)
same,Potency,[11],24.5 µM (active)
same,Potency,[16],inactive
same,Potency,[12],54.9 µM (active)
O=C(CCCN1CCC2(CC1)C(=O)NCN2c1ccccc1)c1ccc(F)cc1,Potency,[1],inactive
same,Potency,[13],inactive
same,Potency,[3],inactive
same,Potency,[17],9.52 µM (active)
same,Potency,[4],inactive
same,Potency,[5],inactive
same,Potency,[18],19 µM (active)
same,Potency,[19],6.74 µM (active)
same,Potency,[6],inactive
same,Potency,[15],13.4 µM (active)
same,Potency,[8],inactive
same,Potency,[9],inactive
same,Potency,[10],inactive
same,Potency,[11],inactive
same,Potency,[16],inactive
same,Potency,[12],inactive
CC(C)OC(=O)C(O)(c1ccc(Cl)cc1)c1ccc(Cl)cc1,Potency,[1],80 µM (active)
same,Potency,[2],56.6 µM (active)
same,Potency,[17],21.9 µM (active)
same,Potency,[4],inactive
same,Potency,[18],49 µM (active)
same,Potency,[19],30.9 µM (active)
same,Potency,[15],24.5 µM (active)
same,Potency,[10],27.5 µM (active)
same,Potency,[11],38.9 µM (active)
same,Potency,[16],inactive
same,Potency,[12],54.9 µM (active)
CN(C)C(=S)[S-].CN(C)C(=S)[S-].[Cu+2],Potency,[1],2.45 µM (active)
same,Potency,[2],27.5 µM (active)
same,Potency,[3],2.67 µM (active)
same,Potency,[17],1.34 µM (active)
same,cytotoxicity,[4],-8.31% [at 15.8 µM]
same,Potency,[5],2.38 µM (active)
same,Potency,[19],1.89 µM (active)
same,Potency,[6],6.7 µM (active)
same,Potency,[15],1.19 µM (active)
same,Potency,[7],2.38 µM (active)
same,Potency,[8],4.23 µM (active)
same,Potency,[9],2.67 µM (active)
same,Potency,[11],2.67 µM (active)
same,"activity change, negative = cytotoxicity",[16],-3.44% [at 15.8 µM]
same,Potency,[12],2.38 µM (active)
C=CC(=O)OCCCCOC(=O)C=C,Potency,[1],101 µM (active)
same,Potency,[13],inactive
same,"activity change, positive = activation",[14],-26.6% (active)
same,Potency,[3],49 µM (active)
same,Potency,[17],34.7 µM (active)
same,Potency,[4],inactive
same,Potency,[15],34.7 µM (active)
same,Potency,[8],inactive
same,Potency,[9],49 µM (active)
same,Potency,[10],inactive
same,Potency,[11],49 µM (active)
same,Potency,[16],inactive
same,Potency,[12],43.6 µM (active)
CC(C)[C@H](C(=O)O[C@H](C#N)c1cccc(Oc2ccccc2)c1)c1ccc(Cl)cc1,Potency,[1],inactive
same,Potency,[2],inactive
same,Potency,[3],inactive
same,Potency,[4],inactive
same,Potency,[5],inactive
same,Potency,[18],inactive
same,Potency,[7],inactive
same,Potency,[8],inactive
same,Potency,[9],inactive
same,Potency,[11],inactive
same,Potency,[16],inactive
same,Potency,[12],inactive
Oc1ccc(C2(c3ccc(O)cc3)CCCCC2)cc1,Potency,[1],inactive
same,Potency,[2],95.4 µM (active)
same,Potency,[3],inactive
same,Potency,[17],52.1 µM (active)
same,Potency,[4],inactive
same,Potency,[5],inactive
same,Potency,[6],inactive
same,Potency,[15],46.4 µM (active)
same,Potency,[8],inactive
same,Potency,[9],inactive
same,Potency,[10],inactive
same,Potency,[16],inactive
CC(C)[C@H](C(=O)OC(C#N)c1cccc(Oc2ccccc2)c1)c1ccc(OC(F)F)cc1 (some centres undefined),Potency,[1],inactive
same,Potency,[13],15.4 µM (active)
same,"activity change, positive = activation",[14],-19.1%
same,Potency,[3],inactive
same,Potency,[17],inactive
same,Potency,[4],inactive
same,Potency,[5],inactive
same,Potency,[18],inactive
same,Potency,[19],inactive
same,max response,[15],-16.8%
same,Potency,[7],inactive
same,Potency,[8],inactive
same,Potency,[9],inactive
same,Potency,[10],inactive
same,Potency,[11],inactive
same,Potency,[16],inactive
same,Potency,[12],inactive
Cc1cc(SCc2sc(-c3ccc(C(F)(F)F)c(F)c3)nc2C)ccc1OCC(=O)O,Potency,[1],inactive
same,Potency,[2],101 µM (active)
same,"activity change, positive = activation",[14],-21.2%
same,Potency,[3],inactive
same,Potency,[4],inactive
same,Potency,[18],inactive
same,Potency,[6],inactive
same,Potency,[7],inactive
same,Potency,[8],inactive
same,Potency,[10],inactive
same,Potency,[11],inactive
same,Potency,[16],inactive
same,Potency,[12],inactive
COP(=S)(OC)Oc1cc(Cl)c(Br)cc1Cl,Potency,[1],inactive
same,Potency,[3],inactive
same,Potency,[17],inactive
same,Potency,[4],inactive
same,Potency,[5],inactive
same,Potency,[18],inactive
same,Potency,[19],inactive
same,Potency,[6],inactive
same,Potency,[7],inactive
same,Potency,[8],inactive
same,Potency,[9],inactive
same,Potency,[10],inactive
same,Potency,[11],inactive
same,Potency,[16],inactive
same,Potency,[12],inactive
CC1(C)[C@H](C(=O)O[C@H](C#N)c2cccc(Oc3ccccc3)c2)[C@@H]1/C=C(\Cl)C(F)(F)F,Potency,[1],inactive
same,Potency,[2],inactive
same,Potency,[3],inactive
same,Potency,[17],inactive
same,Potency,[4],inactive
same,Potency,[5],inactive
same,Potency,[18],inactive
same,Potency,[6],inactive
same,max response,[15],-24.1%
same,Potency,[7],inactive
same,Potency,[8],inactive
same,Potency,[11],inactive
same,Potency,[16],inactive
same,Potency,[12],inactive
CCCCCCCCCCCCCCCC[n+]1ccccc1,Potency,[1],inactive
same,Potency,[4],inactive
same,Potency,[18],34.2 µM (active) [middle of 4 runs]
same,Potency,[19],21.6 µM (active) [middle of 4 runs]
same,Potency,[6],57.5 µM (active) and 49 µM (active) and 48.3 µM (active)
same,Potency,[11],15.5 µM (active) [middle of 4 runs]
same,Potency,[16],inactive
same,Potency,[12],34.2 µM (active) [middle of 4 runs]
CC(C)N1C(=O)N(c2ccccc2)CSC1=NC(C)(C)C,Potency,[1],inactive
same,Potency,[13],34.4 µM (active)
same,"activity change, positive = activation",[14],-49.9%
same,Potency,[3],inactive
same,Potency,[17],21.9 µM (active)
same,Potency,[4],inactive
same,Potency,[5],inactive
same,Potency,[18],inactive
same,Potency,[19],19.5 µM (active)
same,Potency,[6],inactive
same,Potency,[15],21.9 µM (active)
same,Potency,[7],inactive
same,Potency,[8],inactive
same,Potency,[9],inactive
same,Potency,[10],inactive
same,Potency,[11],inactive
same,Potency,[16],inactive
same,Potency,[12],inactive
